# Hits are enriched below; roughly 18% of the tested compounds scored in any of these assays.
# TDP1 inh = TDP1 (human) enzyme inhibition; Q9NUW8; recombinant TDP1, AlphaScreen DNA substrate cleavage; Potency, µM (top dose mostly 130 µM), for inactives: at the top dose activity change, negative = inhibition, hits mostly inhibitors; actives 0.28% (n = 350,000); AID 485290; further: potency means the concentration at half of the fitted maximal effect; nearly all actives have a fitted effect of over 40% in size
# Target sequence (Q9NUW8 whole entry, looked up): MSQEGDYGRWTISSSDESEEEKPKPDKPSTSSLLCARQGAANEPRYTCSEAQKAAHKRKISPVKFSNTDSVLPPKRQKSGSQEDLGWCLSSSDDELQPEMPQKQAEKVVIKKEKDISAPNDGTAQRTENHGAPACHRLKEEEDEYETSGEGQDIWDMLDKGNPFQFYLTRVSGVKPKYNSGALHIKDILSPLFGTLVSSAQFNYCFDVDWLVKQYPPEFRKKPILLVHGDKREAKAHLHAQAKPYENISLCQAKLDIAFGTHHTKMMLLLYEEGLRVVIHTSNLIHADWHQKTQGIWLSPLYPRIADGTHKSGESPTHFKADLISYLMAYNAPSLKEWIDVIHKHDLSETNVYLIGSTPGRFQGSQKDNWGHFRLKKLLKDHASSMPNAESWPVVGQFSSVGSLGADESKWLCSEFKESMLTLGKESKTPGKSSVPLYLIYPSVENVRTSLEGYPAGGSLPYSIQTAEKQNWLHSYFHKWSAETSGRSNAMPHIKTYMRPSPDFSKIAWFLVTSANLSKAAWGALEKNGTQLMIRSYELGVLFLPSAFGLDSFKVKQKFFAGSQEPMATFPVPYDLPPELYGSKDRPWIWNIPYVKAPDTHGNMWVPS
#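 Tdp1 1 nM final; 15 min RT w/ cpd; substrate 15 nM, 5 min; beads 10 ug/ml, 10 min; AlphaScreen read. Neg ctrl: no enzyme.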
# Six1-Eya2 inh = inhibitors of human Six1/Eya2 interaction. AlphaScreen GST-Six1/His-Eya2 binding, biochemical; stronger effect = lower value. activity change, % (concentration not given with the values). actives 0.56% (n = 360,000). AID 651725; in the data active means activity change below about -65%; inconclusive means mostly about -30% to -63%
#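 AlphaScreen with GST-Six1 and His-Eya2 (5X mix: 250 nM and 500 nM), glutathione donor and nickel acceptor beads; buffer 50 mM Tris pH 8.0, 300 mM NaCl, 1 mM TCEP; 1 h at 37 C in the dark.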
# DT40 TDP1 CPT = growth inhibition of DT40 Tdp1-/-;hTDP1 cells with camptothecin (screen for TDP1 inhibitors); chicken DT40 Tdp1-/-;hTDP1 cells + 20 nM CPT, ATP luminescence, 48 h; Potency, µM (top dose mostly 46.2 µM), without a hit: at the highest dose activity change, negative = growth inhibition, hits mostly inhibitors; actives 12% (n = 420,000); AID 686979; further: potency means the concentration at half of the fitted maximal effect; nearly all actives have a fitted effect of over 55% in size
#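 Chicken DT40 Tdp1-/- cells complemented with human TDP1, 400 cells/well, exposed to compounds plus 20 nM camptothecin for at least 48 h at 37 C; viability read as ATP content by CellTiter-Glo luminescence.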
# TDP1 cell noCPT = qHTS for Inhibitors of human tyrosyl-DNA phosphodiesterase 1 (TDP1): qHTS in cells in absence of CPT. DT40 Tdp1-/- hTDP1 cells, no CPT, ATP luminescence, 48 h. Potency, µM (highest dose often 46.2 µM), for the others: at the top dose activity change, negative = growth inhibition, usual class: inhibitors. actives 15% (n = 420,000); further: potency means the concentration at half of the fitted maximal effect; nearly all actives have a fitted effect of over 55% in size
#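 Growth of hTDP1-complemented DT40 Tdp1-knockout cells is measured by ATP luminescence after at least 48 hr compound exposure at 37 °C, with DMSO substituting for the 20 nM CPT used in the parallel screen.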
# CtBP-E1A blk = CtBP/E1A binding inhibition; activity change, % (no concentration beside the values); AID 651724; actives 0.49% (n = 340,000); AlphaScreen GST-E1A/His-CtBP binding, 1536-well; stronger effect = lower value; in the data active means activity change below about -65%; inconclusive means mostly about -30% to -63%
#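 Protein mix (5X: 125 nM each GST-E1A, His-CtBP) was incubated with pinned compound 2 h at 37 deg C in dark, in 50 mM Tris pH 8.0 buffer with 300 mM NaCl. Glutathione donor and nickel acceptor beads followed; AlphaScreen signal read after 1 h.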
# IL1B secr inh = inflammasome signaling inhibition, IL-1 beta readout | THP-1 LPS/ATP IL-1B secretion, AlphaLISA, 16 h; stronger effect = lower value | activity change, % at 57.5 µM | actives 4.7% (n = 360,000); in the data active means activity change below about -50%; inconclusive means mostly about -30% to -49%
#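 THP-1 cells pretreated 1 hr with compounds (up to 57.5 uM final), then stimulated with LPS (250 ng/mL final) plus ATP (1.25 mM final); secreted IL-1B measured by AlphaLISA after 16 hr, decreased signal indicating inhibition.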
# * = called active by the depositor; i = inactive; ? = inconclusive; / = not tested or not shown; [ ] = dose if it differs, or a comment. Unless noted, the call rests on the fitted dose curve; in most records, active means well fitted curve in the direction sought with a large enough effect; inconclusive means small, poorly fitted or top-dose-only effect, or another doubt; inactive means no such curve, though single readings can be large; an effect the other way counts as inactive or inconclusive. On the % scale 0 is the no-effect control and ±100 the full control effect.
SMILES,TDP1 inh,Six1-Eya2 inh,DT40 TDP1 CPT,TDP1 cell noCPT,CtBP-E1A blk,IL1B secr inh
COc1cc(CN2CC(=O)N(c3ccc(C)c(Cl)c3)C2=S)cc(OC)c1OC,/,-1.0,?,20.6µM*,-6.7,-13.4
CC(C)CN(CC(C)C)S(=O)(=O)c1ccc(C(=O)Nc2sc3c(c2C(N)=O)CCN(C(C)C)C3)cc1,5.2%,/,8.2µM*,9.2µM*,/,/
O=C(NCCOc1ccccc1)c1ccccc1Cl,/,9.6,6.8%,2.0%,0.7,-22.0
CC1(C)SC(=S)N(/N=C/c2ccccc2)C1N(O)C(=O)Nc1ccc([N+](=O)[O-])cc1 (configuration not stated),-6.3%,-16.1,16.4µM*,18.4µM*,-14.8,?
Cc1ccc(NC(=O)CN2C(=O)COc3ccc(S(=O)(=O)N4CCCCCC4)cc32)cc1Cl,2.6%,/,20.6µM*,14.6µM*,/,/
COc1cc(CNc2ccc(N3CCOCC3)cc2)cc(Br)c1OC,5.1%,?,?,16.4µM*,/,-14.8
NC(N)=N/N=C/c1ccc(OCc2ccc(Cl)cc2)cc1,7.3%,-3.0,20.6µM*,?,-7.8,-93.6*
COc1cccc(NC(=O)CN(C)C(C)C(=O)NC(C)c2ccc(Cl)cc2Cl)c1 (configuration not stated),0.7%,0.8,?,18.4µM*,-3.9,-8.4
COCCCN1C(=O)C(=O)/C(=C(/O)c2ccc(S(=O)(=O)N3CCCCC3)cc2)C1c1ccc(O)cc1 (configuration not stated),16.9%,2.1,-1.0%,21.6%,10.4,2.9
Cc1c(C(=O)NCc2ccc3c(c2)OCO3)sc(=O)n1Cc1ccc(S(=O)(=O)N(C)C)cc1,/,1.6,?,16.4µM*,0.0,-24.9
Cc1cccc(-n2nnnc2SCC(=O)NCC2(N3CCOCC3)CCCCC2)c1C,-1.7%[56.1 µM],-3.3,18.4µM*,20.6µM*,2.0,-13.5
O=C(OCCOc1ccccc1F)c1cccc(S(=O)(=O)N2CCOCC2)c1,-0.6%,27.0,-2.8%,-8.3%,4.2,31.9
CC(C)Cn1c2c(c(=O)[nH]c1=O)C(C(F)(F)F)(C(F)(F)F)N=C(CCC1CCCCC1)N2,5.3%,1.0,6.51µM*,4.11µM*,6.5,-6.1
N#C/C(=C\c1ccc(Cl)cc1)C(=O)NC1CC1,/,-13.5,-28.2%,?,1.3,?
COc1ccc2c(c1)-c1nc(NC(=O)c3ccccc3F)sc1CC2,-3.2%,/,?,?,/,/
CCCN1CCC(=NNc2ccc(S(=O)(=O)N3CCOCC3)cc2[N+](=O)[O-])CC1,8.2%,-0.3,2.59µM*,2.59µM*,-15.1,4.0
O=[N+]([O-])c1ccccc1SN(Cc1ccccc1)c1ccccn1,11.0%,-27.0,?,14.6µM*,-16.6,?
CCc1nc2ccc(C(=O)NCCOc3ccc(OC)cc3)cn2c1N(CC)CCOC,/,6.5,?,?,0.0,-15.8
Cc1cccc(-c2onc3ccc(C4(C)OCCO4)cc23)c1,0.0%,7.0,?,14.6µM*,/,-9.5
CSc1ccc(C(=S)N2CCN(C(c3ccccc3)c3ccccc3)CC2)cc1,3.0%,-16.0,-24.9%,-19.0%,-6.2,?
Cc1nc2cc(-c3cccc(F)c3)nn2c(C)c1CCC(=O)NC(C)c1ccccc1 (configuration not stated),2.3%,/,?,?,/,/
COc1ccc(Nc2nc(N)nc(CSc3nc(C)cc(C)n3)n2)cc1,4.9%,-2.5,-1.1%,?,-21.8,-28.3
CCC(C)Sc1nc2c(c(=O)[nH]1)C(c1cccs1)C1=C(CCCC1=O)N2 (configuration not stated),-1.2%,-9.9,?,20.6µM*,-0.5,-10.3
Cc1ccc(-c2cc(Cc3ccc(F)cc3)c(=O)[nH]n2)cc1,2.6%,-2.7,?,-28.8%,/,18.9
NC(N)=N/N=C/c1ccc(Br)cc1,3.8%,15.8,2.59µM*,4.11µM*,/,?
SMILES,TDP1 inh,Six1-Eya2 inh,DT40 TDP1 CPT,TDP1 cell noCPT,CtBP-E1A blk,IL1B secr inh
Cc1ccc2nc3c(cc(C(=O)NCc4ccccc4)c(=N)n3CCCn3ccnc3)c(=O)n2c1,/,23.0,?,?,-4.3,?
COc1ccc([C@H]2OCC3C2CO[C@@H]3c2ccc(OC)c(OC)c2)cc1OC (some centres not stated),11.5%,/,/,/,/,/
O=C(CN(CCc1ccccc1)C(=O)CNS(=O)(=O)c1ccc(F)cc1)NCc1ccco1,-1.9%,1.3,-14.8%,-25.3%,6.1,-5.9
Cc1cc(C(=O)CN2C(=O)C(=O)N(Cc3ccco3)C2=O)c(C)n1CCc1ccc(F)cc1,2.2%,-17.0,20.6µM*,?,-5.0,36.8
COC(C(=O)N/N=C(\C)CC(=O)Nc1ccc(N(C)C)cc1)c1ccccc1 (configuration not stated),6.1%,-12.0,2.4%,-7.5%,-3.4,78.2
Cc1cccc(-c2nnc3n2N=C(c2ccc(Br)cc2)CS3)c1,4.0%,0.8,-48.5%,-42.3%,5.2,12.7
Nc1nc(N2CCCCC2)c2ncn(C3OC(CO)C(O)C3O)c2n1 (configuration not stated),/,1.6,-4.7%,-4.1%,5.0,-10.1
CS(=O)(=O)N(CCc1ccccc1)CC(=O)N1CCCCCC1,/,-0.8,-15.6%,-21.7%,7.8,0.6
CCn1c(SCC(=O)N2CCCCCC2)nc2c([nH]c3ccccc32)c1=O,-0.3%,-4.3,-17.5%,-10.8%,-0.9,i
Cc1ccc(N(Cc2cccs2)C(=O)c2ccccc2[N+](=O)[O-])cc1,5.7%,/,14.6µM*,9.2µM*,/,/
CC1=NOC(=O)/C1=C/c1ccc2c(c1)OCO2,-2.5%,2.8,9.2µM*,?,/,-12.6
CCc1ccc(CNC(=O)c2cc3cc(S(=O)(=O)N4CCCCC4)ccc3n2C)cc1,0.0%,/,?,13µM*,/,/
Clc1ccc2nc(-c3cccc(Br)c3)c(Cc3ccccc3)n2c1,/,5.6,-21.0%,?,1.5,67.1

# From PubChem BioAssay
